These results are taken from PubChem BioAssay (NCATS).

Test [1] has as its target Cytochrome P450 1A2 (Homo sapiens) (UniProt P05177). As to the kind of experiment: p450-cyp1a2 (AID 410; calls by dose curve). In a few lines:
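Read-out is luminescence from luciferin produced by CYP1A2 demethylation of Luciferin-ME (100uM, at Km). Detection reagent stopped the 60 min NADPH-dependent reaction; signals were normalized to 57 uM furafylline.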

Test [2] addresses Glucocorticoid receptor (Homo sapiens) (UniProt P04150). As to the kind of experiment: GR-GFP Redistribution (AID 450;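 active means compounds whose dose series gives a full or clear partial fitted curve of increased nuclear translocation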; further: potency means the concentration at half of the fitted maximal effect). The note with it: U2OS GR-GFP nuclear translocation, laser cytometry, 2 h.
For test [3] the target is unchanged. The experiment in a line: GR-EFC Redistribution (AID 451; calls by dose curve; further: potency means the concentration at half of the fitted maximal effect). The note with it: CHO-K1 GR-EFC translocation, beta-gal luminescence, 2 h. A digest of the protocol: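 CHO-K1 cells stably expressing nuclear-localized β-gal enzyme acceptor and GR fused C-terminally to the enzyme donor fragment; ligand-driven nuclear translocation restores β-gal by complementation. Compounds titrated up to 46 uM final, 2 h at 37 °C; luminescence read.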

Test [4] has as its target Mitogen-activated protein kinase 10 (Mus musculus) (UniProt Q61831). As to the kind of experiment: JNK3 AlphaScreen Assay (AID 530; active means well fitted curve in either direction with a large enough effect, not every such curve was filed as active;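 further: kinase came from lysate of stimulated human HepG2 cells; signal reports phosphorylation of biotinylated GST-cJun 1-79 at Ser73 with 10 µM ATP; on the % scale 0 is the no-effect control and ±100 the full control effect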). A digest of the protocol:
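Biotinylated GST-cJun(1-79) served as substrate for JNK3 in HepG2 lysates stimulated with IL-1beta and TNF-alpha. ATP was 10 uM final, pH 7.6. Ser73 phosphorylation was quantified by AlphaScreen (680 nm excitation).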

The target of test [5] is Cytochrome P450 2C9 (Homo sapiens) (UniProt P11712). As to the kind of experiment: qHTS Assay for Inhibitors and Substrates of Cytochrome P450 2C9 (AID 883). Further: nearly all actives have a fitted effect of over 60% in size. Further: potency means the concentration at half of the fitted maximal effect. In a few lines: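 Human CYP2C9 (10nM) hydroxylated Luciferin-H (100uM, at its KM) to luciferin in 25mM KPO4. Compound was preincubated 10 min at 37C, then NADPH regeneration started a 60 min reaction at 37C. Luminescence was read after detection reagent, normalized to 57uM sulphaphenazole.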

The target in test [6] is Cytochrome P450 2C19 (Homo sapiens) (UniProt P33261). The experiment in a line: qHTS Assay for Inhibitors and Substrates of Cytochrome P450 2C19 (AID 899). Further: nearly all actives have a fitted effect of over 60% in size. Further: potency means the concentration at half of the fitted maximal effect. In a few lines:
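Human CYP2C19 (5nM) with Luciferin-H EGE at 10uM (its KM) in 50mM KPO4 was preincubated with compound for 10 min at 37C. NADPH regeneration started a 60 min 37C reaction. Luciferin was read by luminescence, normalized to 57uM ketoconazole.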

The nature of test [7]: Stat Signaling Pathway (AID 446; active means well fitted curve in either direction with a large enough effect, not every such curve was filed as active;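 further: ME-180 cervical cancer cells given 40 pM IL-6 alongside compound; SIE-controlled beta-lactamase reporter measured as 460/530 nm FRET emission ratio; on the % scale 0 is the no-effect control and ±100 the full control effect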). A digest of the protocol:
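FRET read-out (405 nm excitation, 460/530 nm emission) of a beta-lactamase reporter under a STAT-inducible element in ME-180 cervical carcinoma cells. Cells with compound receive 40 pM IL-6 for 5 h. Values are normalised to AC90 stimulation and AC90 JAK-inhibitor controls.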

In test [8] the target is 3',5'-cyclic-AMP phosphodiesterase 4B (Homo sapiens) (UniProt Q07343). The experiment in a line: qHTS Assay for Inhibitors of PDE-IV (AID 607; active means well fitted activation curve with a large enough effect in the main read-out, with a control signal flat, not every such curve was filed as active; further: % of control where 0% means no effect). A digest of the protocol: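 Cell-based read-out of cAMP via a modified cyclic nucleotide-gated channel and membrane potential dye (535/590 nm) in HEK293 cells expressing PDE4 endogenously. Compounds tested up to 22.9 uM final; 100 uM RO 20-1724 reference.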

Test [9] addresses Cytochrome P450 2D6 (Homo sapiens) (UniProt P10635). The experiment in a line: qHTS Assay for Inhibitors and Substrates of Cytochrome P450 2D6 (AID 891). Further: potency means the concentration at half of the fitted maximal effect; nearly all actives have a fitted effect of over 60% in size. In a few lines: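 Luminescent read-out of luciferin formed by 5 nM human CYP2D6 demethylating 30 uM Luciferin-ME EGE (Km level) over 60 min at room temperature after NADPH regeneration addition. Data normalized to full inhibition by 1.43 uM quinidine.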

The nature of test [10]: Cell Viability - BJ (AID 421; calls by dose curve;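 further: potency means the concentration at half of the fitted maximal effect; cells exposed to compound for 40 hours at 37 °C before readout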). The note with it: BJ fibroblast viability, qHTS. In a few lines:
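Cytotoxicity as drop in intracellular ATP (CellTiter-Glo, 20 min RT) after 40 hr compound exposure of BJ fibroblasts at 37 °C. Titrations scaled between DMSO and 100 uM tamoxifen, Hill-fitted for AC50.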

Test [11] in a line: Cell Viability - SK-N-SH (AID 435; calls by dose curve;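 further: potency means the concentration at half of the fitted maximal effect; compound exposure lasted 40 h at 37 °C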). The note with it: SK-N-SH neuroblastoma cell viability qHTS. In a few lines: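 Cells seeded at 1500 per well and incubated 5 hr at 37 °C. Compound added, then 40 hr at 37 °C. CellTiter-Glo added, 20 min at room temperature, luminescence read.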
Test [12] in a line: Cellular Toxicity (caspase-3) Renal Proximal Tubule (AID 667).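 Further: cells exposed to compound for 16 hours at 37 °C before detection; 0% = DMSO basal and 100% = 10 µM staurosporine.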 The settings on record: renal proximal tubule cells; at 91.7 µM (top of the series) unless noted. In a few lines:
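In qHTS format, rat primary proximal tubule cells seeded at 1000 per well are exposed to compounds for 16 hours at 37 °C. An increase in Caspase-Glo 3/7 luminescence indicates caspase activation.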

Test [13] addresses Cytochrome P450 3A4 (Homo sapiens) (UniProt P08684). As to the kind of experiment: qHTS Assay for Inhibitors and Substrates of Cytochrome P450 3A4 (AID 884). Further: nearly all actives have a fitted effect of over 50% in size. Further: potency means the concentration at half of the fitted maximal effect. A digest of the protocol: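 Luminescent readout of luciferin produced by CYP3A4 (20 nM) dealkylation of Luciferin-PPXE, 25 uM (its KM). NADPH-driven reaction ran 60 min at RT after 10 min compound preincubation; data scaled to 57 uM ketoconazole as 100% inhibition.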

Test [14] can be described thus: MultiTox-Fluor Cytotoxicity Assay - LYMP1-002 - Live Cells (AID 955). Further: potency means the concentration at half of the fitted maximal effect. A digest of the protocol:
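In this qHTS viability format, lymphoblastoid cells (LYMP1-002, human) received compound for 16 hr at 37 C. Fluorogenic GF-AFC cleavage by viable cells was detected at 405/510 nm after 1 h at room temperature.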

The nature of test [15]: MultiTox-Fluor Cytotoxicity Assay - LYMP1-003 - Live Cells (AID 962). Further: potency means the concentration at half of the fitted maximal effect. A digest of the protocol: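 Human lymphoblastoid line LYMP1-003 in complete culture medium, treated 16 hr with titrated compounds. Viable cells quantified via cell-permeant GF-AFC substrate fluorescence; AC50 derived by Hill fitting.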
A short description of test [16]: Cell Viability - LYMP2-008 (AID 980). Further: potency means the concentration at half of the fitted maximal effect; nearly all actives have a fitted effect of over 60% in size. In a few lines:
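Measured: ATP-dependent luminescence, proportional to viable cell number, in human lymphoblastoid cells treated 24 hr with compound in complete culture medium. Values are AC50s from Hill-equation modelling of qHTS titrations.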

Test [17] can be described thus: qHTS assay for small molecule agonists of the antioxidant response element (ARE) signaling pathway measured by Nrf2-dependant transcriptional activity - cell viability counter screen (AID 720653; active means well fitted curve in the direction sought with a large enough effect in the repeat runs; an effect the other way counts as inactive or inconclusive; further: potency means the concentration at half of the fitted maximal effect; on max response: on the % scale 0 is the no-effect control and ±100 the full control effect). The settings on record: ARE-bla HepG2 viability, CellTiter-Glo ATP luminescence, 16 h; max response: active compounds read low. A digest of the protocol:
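ARE-bla HepG2 cells (2,000/well) rested 5 hrs at 37C/5% CO2, then exposed to compounds in DMSO for 16 hrs. Viability was read in the same wells as intracellular ATP by luminescence, 30 min at room temperature after reagent addition.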

The nature of test [18]: Cell Viability - MRC5 (AID 434; calls by dose curve;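 further: potency means the concentration at half of the fitted maximal effect; cells exposed to compound for 40 hours at 37 °C; potency reflects cytotoxicity seen as loss of intracellular ATP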). The note with it: MRC5 lung fibroblast viability, qHTS. In a few lines: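 Decrease in intracellular ATP, quantified by luciferase light output, reflects compound toxicity toward MRC5 cells exposed for 40 hr in complete culture medium. Concentration-response curves, scaled between DMSO and 100 uM tamoxifen, gave AC50 values.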
In test [19] the target is Cytochrome P450 3A4 (Homo sapiens) (UniProt P08684). As to the kind of experiment: qHTS Assay for Activators of Cytochrome P450 3A4 (AID 885). Further: nearly all actives have a fitted effect of over 65% in size. A digest of the protocol: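 Luminescent readout of luciferin formed from 25 uM Luciferin-PPXE (KM level) by 20 nM CYP3A4 in 200 mM KPO4, with 60 min NADPH-driven reaction at room temperature after 10 min compound exposure. Ketoconazole (57 uM) defined 100% inhibition.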

Molecules are shown by their SMILES. Values joined by “and” are separate entries in the source; they are usually repeats but may differ in a detail not shown here. Equal values may be shown once. Unmarked numbers belong to inactive results. Records with an inconclusive call do not appear. Active and inactive are the calls of the source. Unless noted, the call rests on the fitted dose curve; in most records, active means well fitted curve in the direction sought with a large enough effect; inconclusive means small, poorly fitted or top-dose-only effect, or another doubt; inactive means no such curve, though single readings can be large; an effect the other way counts as inactive or inconclusive.

Glucocorticoid receptor (Homo sapiens), sequence (P04150 whole entry, looked up, the tested form may be a part): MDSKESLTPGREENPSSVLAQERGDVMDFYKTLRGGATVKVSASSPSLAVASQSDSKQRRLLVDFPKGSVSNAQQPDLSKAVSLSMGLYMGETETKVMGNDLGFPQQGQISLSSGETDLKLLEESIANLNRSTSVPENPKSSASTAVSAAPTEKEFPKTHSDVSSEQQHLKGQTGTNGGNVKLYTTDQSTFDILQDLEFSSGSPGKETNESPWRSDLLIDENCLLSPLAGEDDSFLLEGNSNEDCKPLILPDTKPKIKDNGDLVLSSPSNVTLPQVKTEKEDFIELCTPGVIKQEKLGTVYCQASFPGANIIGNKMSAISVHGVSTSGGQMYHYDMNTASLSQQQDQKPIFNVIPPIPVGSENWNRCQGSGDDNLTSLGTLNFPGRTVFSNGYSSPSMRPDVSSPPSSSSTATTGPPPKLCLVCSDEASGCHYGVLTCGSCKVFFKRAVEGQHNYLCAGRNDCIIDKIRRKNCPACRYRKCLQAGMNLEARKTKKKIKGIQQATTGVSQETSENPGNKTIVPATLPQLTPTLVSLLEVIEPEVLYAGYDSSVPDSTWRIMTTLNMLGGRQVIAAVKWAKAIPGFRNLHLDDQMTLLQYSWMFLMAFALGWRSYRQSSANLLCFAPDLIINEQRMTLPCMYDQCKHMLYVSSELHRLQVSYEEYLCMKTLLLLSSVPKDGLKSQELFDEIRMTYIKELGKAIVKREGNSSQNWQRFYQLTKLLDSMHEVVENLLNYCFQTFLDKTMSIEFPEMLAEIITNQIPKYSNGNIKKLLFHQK
Cytochrome P450 1A2 (Homo sapiens), sequence (P05177 whole entry, looked up): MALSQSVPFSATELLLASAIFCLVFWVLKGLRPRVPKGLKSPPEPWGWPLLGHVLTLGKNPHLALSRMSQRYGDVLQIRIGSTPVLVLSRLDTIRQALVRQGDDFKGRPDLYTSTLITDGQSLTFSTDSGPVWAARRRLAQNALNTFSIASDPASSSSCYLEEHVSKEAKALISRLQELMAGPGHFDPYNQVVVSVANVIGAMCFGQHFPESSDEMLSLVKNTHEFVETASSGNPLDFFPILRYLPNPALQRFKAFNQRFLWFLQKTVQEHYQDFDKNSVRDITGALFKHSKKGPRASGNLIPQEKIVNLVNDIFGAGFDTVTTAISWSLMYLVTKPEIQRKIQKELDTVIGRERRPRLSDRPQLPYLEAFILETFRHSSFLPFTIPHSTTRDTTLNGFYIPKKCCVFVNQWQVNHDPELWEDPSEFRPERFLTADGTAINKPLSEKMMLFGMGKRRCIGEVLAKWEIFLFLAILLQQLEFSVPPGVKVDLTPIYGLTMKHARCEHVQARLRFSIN
Cytochrome P450 2C19 (Homo sapiens), sequence (P33261 whole entry, looked up): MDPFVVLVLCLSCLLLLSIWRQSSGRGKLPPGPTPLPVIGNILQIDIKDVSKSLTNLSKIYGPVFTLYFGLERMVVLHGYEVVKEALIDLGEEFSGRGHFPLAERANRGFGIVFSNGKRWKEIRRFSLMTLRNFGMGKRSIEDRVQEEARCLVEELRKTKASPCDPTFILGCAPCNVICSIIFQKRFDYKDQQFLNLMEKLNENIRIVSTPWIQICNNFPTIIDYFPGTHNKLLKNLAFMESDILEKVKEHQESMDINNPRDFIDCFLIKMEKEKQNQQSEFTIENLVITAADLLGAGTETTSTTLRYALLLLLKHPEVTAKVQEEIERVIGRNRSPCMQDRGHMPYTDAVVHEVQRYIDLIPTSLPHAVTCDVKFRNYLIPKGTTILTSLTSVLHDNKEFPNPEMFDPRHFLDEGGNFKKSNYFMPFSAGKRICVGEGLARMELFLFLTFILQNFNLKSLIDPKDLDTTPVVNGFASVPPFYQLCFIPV
Cytochrome P450 2C9 (Homo sapiens), sequence (P11712 whole entry, looked up): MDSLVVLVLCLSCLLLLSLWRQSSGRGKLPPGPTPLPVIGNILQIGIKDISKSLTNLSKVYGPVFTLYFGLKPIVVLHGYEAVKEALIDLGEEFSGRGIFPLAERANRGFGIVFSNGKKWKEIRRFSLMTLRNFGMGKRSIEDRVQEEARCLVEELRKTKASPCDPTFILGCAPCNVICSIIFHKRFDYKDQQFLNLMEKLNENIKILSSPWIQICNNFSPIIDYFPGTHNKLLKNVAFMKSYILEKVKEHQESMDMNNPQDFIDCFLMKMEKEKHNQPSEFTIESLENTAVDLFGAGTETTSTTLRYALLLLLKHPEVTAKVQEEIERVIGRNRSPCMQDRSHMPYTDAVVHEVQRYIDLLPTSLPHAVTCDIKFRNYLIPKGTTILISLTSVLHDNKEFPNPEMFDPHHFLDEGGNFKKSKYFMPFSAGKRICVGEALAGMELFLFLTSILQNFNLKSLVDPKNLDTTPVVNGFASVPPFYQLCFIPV
Cytochrome P450 3A4 (Homo sapiens), sequence (P08684 whole entry, looked up): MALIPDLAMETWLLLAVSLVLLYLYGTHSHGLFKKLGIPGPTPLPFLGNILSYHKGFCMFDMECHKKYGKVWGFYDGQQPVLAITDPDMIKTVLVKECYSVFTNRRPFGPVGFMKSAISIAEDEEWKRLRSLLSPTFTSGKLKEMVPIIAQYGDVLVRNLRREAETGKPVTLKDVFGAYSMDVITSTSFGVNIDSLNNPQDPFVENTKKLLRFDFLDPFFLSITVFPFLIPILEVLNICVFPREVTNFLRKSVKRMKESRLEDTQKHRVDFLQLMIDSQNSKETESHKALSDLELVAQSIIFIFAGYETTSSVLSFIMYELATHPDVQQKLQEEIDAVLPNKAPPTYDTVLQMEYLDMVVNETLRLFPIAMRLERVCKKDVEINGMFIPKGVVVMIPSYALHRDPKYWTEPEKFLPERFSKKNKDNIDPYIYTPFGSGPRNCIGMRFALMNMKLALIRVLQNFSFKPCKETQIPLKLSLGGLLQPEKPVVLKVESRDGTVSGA
Cytochrome P450 2D6 (Homo sapiens), sequence (P10635 whole entry, looked up): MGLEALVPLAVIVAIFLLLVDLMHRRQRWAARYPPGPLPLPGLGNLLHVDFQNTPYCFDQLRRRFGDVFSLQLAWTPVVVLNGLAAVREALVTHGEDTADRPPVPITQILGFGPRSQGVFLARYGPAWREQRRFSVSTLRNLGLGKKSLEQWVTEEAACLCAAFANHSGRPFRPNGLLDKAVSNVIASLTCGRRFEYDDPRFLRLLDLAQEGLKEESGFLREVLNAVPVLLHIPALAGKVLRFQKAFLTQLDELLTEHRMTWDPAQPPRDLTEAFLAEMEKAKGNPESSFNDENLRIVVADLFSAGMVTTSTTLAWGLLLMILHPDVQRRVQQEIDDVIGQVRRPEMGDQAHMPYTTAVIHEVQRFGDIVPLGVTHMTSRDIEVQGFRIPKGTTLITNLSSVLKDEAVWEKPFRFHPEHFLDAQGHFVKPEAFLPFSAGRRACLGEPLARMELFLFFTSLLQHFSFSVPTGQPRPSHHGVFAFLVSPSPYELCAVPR
3',5'-cyclic-AMP phosphodiesterase 4B (Homo sapiens), sequence (Q07343 whole entry, looked up): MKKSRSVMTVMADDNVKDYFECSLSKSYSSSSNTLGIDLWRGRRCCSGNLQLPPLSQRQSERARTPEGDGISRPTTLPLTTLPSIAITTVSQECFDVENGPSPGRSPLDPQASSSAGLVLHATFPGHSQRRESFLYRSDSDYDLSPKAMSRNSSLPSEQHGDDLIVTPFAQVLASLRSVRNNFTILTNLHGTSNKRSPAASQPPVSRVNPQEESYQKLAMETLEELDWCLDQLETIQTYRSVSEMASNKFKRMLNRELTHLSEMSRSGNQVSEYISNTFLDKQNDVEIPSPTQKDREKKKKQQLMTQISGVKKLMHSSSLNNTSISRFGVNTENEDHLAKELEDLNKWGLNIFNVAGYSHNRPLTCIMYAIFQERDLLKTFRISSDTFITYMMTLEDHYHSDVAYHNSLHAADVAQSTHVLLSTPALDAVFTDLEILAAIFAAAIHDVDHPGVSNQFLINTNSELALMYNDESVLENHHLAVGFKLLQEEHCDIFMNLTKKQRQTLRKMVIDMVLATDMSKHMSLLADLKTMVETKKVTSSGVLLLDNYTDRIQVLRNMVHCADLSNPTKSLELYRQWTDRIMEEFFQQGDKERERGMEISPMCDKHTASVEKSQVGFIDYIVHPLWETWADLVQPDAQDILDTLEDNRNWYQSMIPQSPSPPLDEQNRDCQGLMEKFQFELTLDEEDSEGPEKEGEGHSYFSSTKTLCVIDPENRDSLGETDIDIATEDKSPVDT

Consider `CC(C)[C@@]1(NC(=O)[C@@H]2C[C@H]3c4cccc5[nH]cc(c45)C[C@@H]3N(C)C2)O[C@@]2(O)[C@H]3CCCN3C(=O)[C@@H](Cc3ccccc3)N2C1=O`, for which the Potency entry in test [1] is “inactive”. For the same compound, the Potency in test [2] was more than 46 µM; in [3], more than 46 µM; in test [5] it was 1.26 µM (active); in [6], 3.16 µM (active). Moreover, the outcome in test [4] was inactive.

Consider `CCOC(=O)[C@@]1(C#N)[C@@H]2C=CC(C(N)=O)=CN2[C@@H](C(N)=O)[C@@H]1c1cccc(Cl)c1`, for which the compound was called inactive in test [7]. In test [2], the Potency is more than 20.6 µM.

Regarding `C=C[C@@H]1CN2CC[C@@H]1C[C@H]2[C@H](O)c1ccnc2ccccc12`, the Potency result in [1], in test [5] and in test [6] was “inactive” throughout. For the same compound, the Potency was more than 46 µM in test [2], more than 46 µM in test [3] and 3.98 µM (active) in test [9]. The outcome in [4] and in test [8] was inactive.

In the case of `CC[C@H]1[C@@H]2C[C@@H]3[C@@H]4N(C)c5ccccc5[C@@]45C[C@@H]([C@H]2[C@@H]5O)N3[C@@H]1O`, the Potency entry in test [1], in [5] and in test [6] was “inactive” in each case. The Potency was more than 46 µM in [2], more than 46 µM in test [3] and 3.16 µM (active) in test [9]. In addition, the outcome in [4] was inactive.

Turning to `O=C(CCl)c1ccccc1`, the Potency is 39.2 µM (active) in [10]; 15.4 µM (active) in [11]; 31.6 µM (active) in test [14]; 39.8 µM (active) in test [15]; 12.6 µM (active) in test [16]. The caspase-3 activation in test [12] was -4.24%. Also, the Potency result in [13] is “inactive”. For the same compound, in test [17], the max response was -32.5% and -9.07%.

As for `CCCCCCCCn1sccc1=O`, the Potency in test [10] is more than 92 µM; in test [18], 10.7 µM (active); in test [11] it was 14.2 µM (active); in test [13], 12.6 µM (active); in [14], 7.94 µM (active); in test [15] it was 15.8 µM (active). The Potency in test [16] is 7.94 µM (active); in test [17], 50.1 µM (active). In addition, in [4], the result was inactive. Moreover, the caspase-3 activation in test [12] is -21.1%. In test [19], the Potency entry was “inactive”.

Turning to `N#CSCSC#N`, the Potency is 14.4 µM (active) in [10]; 41.4 µM (active) in test [18]; 14 µM (active) in test [11]; 15.8 µM (active) in test [14]; 39.8 µM (active) in [15]; 7.94 µM (active) in [16]. Also, in test [17], the Potency is 44.7 µM (active) and 39.8 µM (active). In addition, the call in test [4] was inactive. Also, the caspase-3 activation in test [12] was -11.6%. Further, in test [13], the Potency result was “inactive”.

As for `O=[N+]([O-])c1ccccc1Cl`, the Potency in test [10], in test [18] and in test [11] was more than 92 µM in each case. For the same compound, the max response in [17] is 10.4% and -3.52%.
